“And” between values parts separate entries of the source, which are not always exact repeats. Equal entries are not always repeated. A structure can be active in one record and inactive in another. The source made the active and inactive calls. How the source made its calls: active means hit-call score of the fitted dose curve at least 0.9, where 1 is the maximum; inactive means score below 0.9.
These compounds were tested on Monocyte Chemoattractant Protein-1 (MCP1), CCL2 (gene 6347) (assay: BSK_LPS_MCP1: BioMAP Diversity Plus: LPS Assay for Monocyte Chemoattractant Protein-1 (MCP1) Biomarker Activity (AID 2283081;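 on AC50: co-culture stimulated with LPS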)). Conditions: primary human HUVEC with PBMC; actives raise or lower the signal.
Experimental: BSK_LPS is a cell-based, multiplexed-readout assay that uses umbilical vein endothelium and peripheral blood mononuclear cells, a human vascular primary cell co-culture, with measurements taken at 24 hours after chemical dosing in a 96-well plate.BSK_LPS_MCP1 is an assay component measured in the BSK_LPS assay. It measures MCP-1 antibody related to regulation of gene expression using ELISA technology.Data from the assay component BSK_LPS_MCP1 was analyzed into 1 assay endpoint. This assay endpoint, BSK_LPS_MCP1, was analyzed with bidirectional fitting relative to DMSO as the negative control and baseline of activity. Using a type of binding reporter, gain or loss-of-signal activity can be used to understand changes in the signaling as they relate to the gene CCL2. Furthermore, this assay endpoint can be referred to as a primary readout, because this assay has produced multiple assay endpoints where this one serves a signaling function. To generalize the intended target to other relatable targets, this assay endpoint is annotated to the cytokine intended target family, where the subfamily is chemotactic factor.
The levels of cell surface (or secreted, indicated by the prefix "s") biomarker endpoints were measured by ELISA. Overt cytotoxicity to cells in confluent adherent cultures (all systems other than the BT system) was assessed by measuring total protein levels using sulforhodamine B (SRB) staining in parallel cultures at the time of biomarker measurements, indicated as SRB endpoints. For proliferation assays for adherent cell types, individual cell types are cultured at sub-confluence and relative cell numbers quantified by SRB staining at time points optimized for each system (48 h: 3C and CASM3C systems; 72 h: BT and HDF3CGF systems; 96 h: SAg system). SRB was performed by staining cells with 0.1% SRB after fixation with 10% TCA and reading wells at 560 nm.Viability and proliferation of PBMC (T cells) was quantified by Alamar Blue reduction for the SAg and BT systems. For PBMC viability (referred to as PBMC Cytotoxicity within the assay endpoint names), cells were plated (75,000/well in a 96-well plate) and then chemical samples added for 1 h before addition of activators, SEB and TSST-1 (20 ng/mL final concentration each). Cells were incubated for 90 h. Then, Alamar Blue (20 uL/well) (Invitrogen, Cat DAL1100) was added for 6 h, and the plates were read with a fluorescence microplate reader at 546/580 nm (excitation/emission). For PBMC proliferation, cells were plated and activated as above but incubated for only 16 h prior to addition of Alamar Blue. Plates were read after 6 h.
With `CCNc1nc(NC(C)(C)C)nc(OC)n1` the outcome was “inactive”.
`Nc1nc(N)nc(-c2ccccc2)n1` was tested, and the outcome was “inactive”.
For `CC=C(C)C(C)=O`, the outcome was “inactive”.
For `COC(OC)(C(=O)c1ccccc1)c1ccccc1`, the outcome was “inactive”.
For `O=C(Oc1ccccc1)c1ccccc1C(=O)Oc1ccccc1`, the outcome was “inactive”.
`CCCC(C)C(=O)OCC` (stereo not given) was tested, and the outcome was “inactive”.
`C=C(C)C(=O)OCCCCCCCCCCCC` was tested, and the outcome was “inactive”.
`CCCCCCOC(=O)CCCCC(=O)OCCCCCC` was tested, and the outcome was “inactive”.
For `CC/C=C\CCOC(=O)c1ccccc1O`, the AC50 was 32.8 µM (active).
For `C=CC(=O)NC(C)(C)C`, the outcome was “inactive”.
`CCCCC1C(=O)N(c2ccccc2)N(c2ccccc2)C1=O` was tested, and the outcome was “inactive”.
In the case of `COc1ccc(C(=O)/C(Br)=C\C(=O)O)cc1`, the AC50 is reported as 31.3 µM (active) and 27.4 µM (active).
`CCCCCCCCCCCC(=O)N(C)CC(=O)O` was tested, and the outcome was “inactive”.
For `CCCCCC1=CCCC1=O`, the outcome was “inactive”.
`C=CC(=O)OCC(C)OCC(C)OCC(C)OC(=O)C=C` (stereo not given) was tested, and the AC50 was 9.18 µM (active).
For `Oc1c(Cl)cc(Cl)c(Cl)c1Cl`, the AC50 was 31.5 µM (active).
In the case of `CCCCCCC=O`, the outcome is reported as “inactive”.
For `Fc1ccc(Br)cc1`, the outcome was “inactive”.
In the case of `CCCCCCCO`, the outcome is reported as “inactive”.
With `CCN1CN(CC)CN(CC)C1` the outcome was “inactive”.
In the case of `CCOC(=O)C1=NN(c2ccc(Cl)cc2Cl)C(C)(C(=O)OCC)C1` (stereo not given), the outcome is reported as “inactive”.
`CCOC(=O)C1=NOC(c2ccccc2)(c2ccccc2)C1` was tested, and the outcome was “inactive”.
For `Nc1ccc(C(=O)O)cc1`, the outcome was “inactive”.
For `O=C1CCCCCCCCCCC1`, the outcome was “inactive”.
In the case of `CCOC(=O)/C=C\C(=O)OCC`, the outcome is reported as “inactive”.
`Oc1ccccc1Cc1ccccc1O` was tested, and the outcome was “inactive”.
For `Oc1ccc(/C=C/c2cc(O)cc(O)c2)cc1`, the AC50 was 20 µM (active).
`c1ccc2c(c1)[nH]c1ccccc12` was tested, and the outcome was “inactive”.
For `C[N+](C)(C)CCCNS(=O)(=O)C(F)(F)C(F)(F)C(F)(F)C(F)(F)C(F)(F)C(F)(F)C(F)(F)C(F)(F)F`, the outcome was “inactive” and the AC50 was 36.4 µM (active).
For `CC(Cl)COP(=O)(OCC(C)Cl)OCC(C)Cl` (stereo not given), the outcome was “inactive”.
`CC(C)c1cccc(C(C)C)c1N` was tested, and the outcome was “inactive”.
In the case of `CC=C(C)C=CC=C(C)C`, the outcome is reported as “inactive”.
With `CCC1(C)C(=O)N(Cl)C(=O)N1Cl` (stereo not given) the outcome was “inactive”.
With `CC/C=C\C/C=C\C/C=C\CCCCCCCC(=O)OC` the AC50 was 30.6 µM (active).
`COc1ccc(C(=O)c2ccccc2)c(O)c1` was tested, and the outcome was “inactive”.
`c1ccc2sc(SSN3CCOCC3)nc2c1` was tested, and the outcome was “inactive”.
`Nc1cccc(N)n1` was tested, and the outcome was “inactive”.
`C=CCCCCCCCCC=O` was tested, and the outcome was “inactive”.
`CC(C)C(=O)OCCc1ccccc1` was tested, and the outcome was “inactive”.
